SW480 rereplic – DNA re-replication induction in SW480 cells | SW480 DNA re-replication, Hoechst DNA content imaging, 48 h | AID 624297 | actives 1.8% (n = 340,000) | Potency, µM (titrated, usually from 46.1 µM), actives largely listed as activators; note: nearly all actives have a fitted effect of over 55% in size
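Compounds, transferred as 23 nL by pin tool, were incubated with cells for 48 hr; DNA content per nucleus was then quantified by Hoechst staining and fluorescence plate imaging.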
KB-3-1 cytotox – kills parental KB-3-1 adenocarcinoma cells; KB-3-1 viability, CellTiter-Glo ATP luminescence, 72 h; AID 1347075; actives 1.4% (n = 400,000); Potency, µM (highest dose often 46.1 µM), most hits filed as cytotoxic; note: nearly all actives have a fitted effect of over 60% in size
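Parental KB-3-1 adenocarcinoma cells in phenol-red-free DMEM with 10% FBS were pin-treated with compounds at several concentrations, incubated 72 h at 37 °C, and viability read by CellTiter-Glo luminescence; concentration-effect curves were fitted after normalization.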
HT1080NT lethal – kills 2HG-producing HT-1080-NT fibrosarcoma cells; HT-1080-NT fibrosarcoma viability, CellTiter-Glo ATP luminescence, 48 h; Potency, µM (top dose mostly 46.1 µM), hits mostly cytotoxic; actives 1.6% (n = 360,000); AID 686970;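 note: NT is the 2HG producing partner of a matched IDH1 knockdown line; nearly all actives have a fitted effect of over 55% in size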
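Viability of the 2HG-overproducing fibrosarcoma line after 48 hours of compound exposure at 37 degrees C was determined by luminescence with CellTiter-Glo, and concentration-effect curves were then fitted and categorized.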
HT1080 IDH1KD tx – toxicity to HT-1080 IDH1 knockdown cells (counter line). HT-1080 IDH1 knockdown viability, ATP luminescence, 48 h. Potency, µM (series often up to 46.1 µM), actives largely listed as cytotoxic. actives 2% (n = 360,000). AID 686971
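Luminescent ATP read-out (CellTiter-Glo, 10 min at room temperature) after 48 h compound exposure at 37 °C gave viability of IDH1-knockdown HT-1080 cells. Activity was normalised to DMSO and cell-free wells, then fitted as concentration-response curves.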
MCF10A rerep – inducers of DNA re-replication in MCF 10A breast cells; AID 624296; actives 2.9% (n = 350,000); MCF 10A DNA re-replication, Hoechst nuclear intensity, 48 h; Potency, µM (doses to about 46.1 µM), most hits filed as activators; note: nearly all actives have a fitted effect of over 50% in size
KB-V1 MDR tox – kills drug-selected multidrug resistant KB-V1 cells; KB-V1 MDR cells viability, CellTiter-Glo, 72 h; Potency, µM (highest dose often 46.1 µM), usual class: cytotoxic; AID 1347076; actives 3.4% (n = 400,000); note: nearly all actives have a fitted effect of over 60% in size
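Cytotoxicity via CellTiter-Glo luminescence after 72 h compound exposure at 37 degrees C. Cells: drug-selected KB-V1 line, DMEM phenol-red free plus 10% FBS. Compounds tested at multiple concentrations; normalized data fitted to concentration-effect curves.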
Large screens that a line does not name were inactive; ! = not active in a repeat. Only some compounds are listed: those with a hit (about 7.9% of all), similar ones and a draw of the others. Calls come from the whole dose curve; as a rule, active = well fitted curve in the direction sought with a large enough effect; inconclusive = small, poorly fitted or top-dose-only effect, or another doubt; inactive = no such curve, though single readings can be large; an effect the other way counts as inactive or inconclusive.

CC1CCC(C(C)C)C(OC(=O)Cn2c(-c3ccc(Br)cc3)[n+](C)c3ccccc32)C1 (stereo unspecified)	SW480 rereplic inconclusive, KB-3-1 cytotox 18.4µM!, HT1080NT lethal 10.3µM, HT1080 IDH1KD tx 16.4µM, MCF10A rerep inconclusive, KB-V1 MDR tox inconclusive
O=C(Nc1ccc(Br)cn1)c1ccc2nccnc2c1	SW480 rereplic inconclusive, KB-3-1 cytotox inconclusive, MCF10A rerep inconclusive, KB-V1 MDR tox 16µM
C[C@@H](C(=O)NCCc1c[nH]c2ccccc12)[C@H]1C[C@]1(C)[C@H](NC(=O)OCc1ccccc1)c1ccccc1	SW480 rereplic 14.6µM, KB-3-1 cytotox 16.4µM
COc1cc(NC(=O)C[n+]2ccc(C(=O)c3ccccc3)cc2)cc(OC)c1	KB-3-1 cytotox inconclusive
Cc1ccc(Cn2c(=O)n(Cc3ccc(C(=O)NC4CCN(Cc5ccccc5)CC4)cc3)c(=O)c3ccccc32)cc1	none (no result: SW480 rereplic, HT1080NT lethal, HT1080 IDH1KD tx, MCF10A rerep)
CCn1ncc(Br)c1C(=O)Nc1ccc(F)cc1F	SW480 rereplic 20.6µM, MCF10A rerep 16.4µM, KB-V1 MDR tox inconclusive
Cc1noc(C)c1NC(=O)Nc1ccc2c(c1)C(=O)N([C@H](C)CO)C[C@H](C)[C@@H](CN(C)C(=O)NC1CCCCC1)O2	KB-3-1 cytotox inconclusive
COc1ccc(N2CCN(C(c3cccc(OC)c3OC)c3nnnn3C3CCCC3)CC2)cc1 (stereo unspecified)	SW480 rereplic 13µM, MCF10A rerep inconclusive
Cc1cc(C)c2nc(NNC(=O)c3ccc(S(=O)(=O)N4CCCCC4)cc3)sc2c1	SW480 rereplic inconclusive, KB-3-1 cytotox inconclusive, HT1080NT lethal inconclusive, HT1080 IDH1KD tx inconclusive, MCF10A rerep inconclusive
O=C(O)CSc1cc(NS(=O)(=O)c2cccc([N+](=O)[O-])c2)c2ccccc2c1O	SW480 rereplic 21µM, KB-3-1 cytotox inconclusive, HT1080NT lethal 13µM, HT1080 IDH1KD tx 18µM, MCF10A rerep 2.1µM, KB-V1 MDR tox 5.8µM
COc1cc(S(=O)(=O)N2CCN(c3ccccc3)CC2)ccc1Cl	KB-V1 MDR tox 23µM
Cc1ccc(NC(=O)NN2CCN(C)CC2)cc1C	none
CCOC(=O)N1CCN(C(=O)CN(C)S(=O)(=O)c2ccc(Cl)cc2)CC1	KB-V1 MDR tox inconclusive
O=C(CC[C@H]1O[C@@H](n2ccc(=O)[nH]c2=O)[C@H](O)[C@@H]1O)N[C@@H](Cc1ccccc1)C(=O)NCC1CCCO1 (stereo partly specified)	HT1080NT lethal inconclusive, KB-V1 MDR tox 7.3µM (no result: SW480 rereplic, MCF10A rerep)
CCc1ccc(CN(C)C(=O)CCc2nc3ccccc3n(-c3ccc(OC)cc3)c2=O)cc1	SW480 rereplic inconclusive, HT1080 IDH1KD tx 15µM, MCF10A rerep inconclusive, KB-V1 MDR tox 12µM
O=C1ON=C(c2ccccc2[N+](=O)[O-])/C1=C/c1cccc([N+](=O)[O-])c1O	KB-V1 MDR tox inconclusive
N=c1c(C(=O)NC2CCCCC2)cc2c(=O)n3ccccc3nc2n1Cc1ccccc1	SW480 rereplic 9.2µM, MCF10A rerep 2.6µM
Cc1nn(Cc2ccc(Cl)cc2)c(C)c1NC(=O)c1cc(-c2ccc3c(c2)OCO3)on1	SW480 rereplic inconclusive, KB-3-1 cytotox 4.1µM, MCF10A rerep 4.6µM (no result: HT1080NT lethal, HT1080 IDH1KD tx)
Cc1ccc(/C=C2\SC(=S)N(CCCC(=O)Nc3cccnc3)C2=O)cc1	SW480 rereplic inconclusive, KB-3-1 cytotox inconclusive, MCF10A rerep inconclusive, KB-V1 MDR tox 23µM
CCN(CC)c1ccc(/C=N/NC(=O)c2cccc(S(=O)(=O)Nc3ccccc3OC)c2)c(O)c1	SW480 rereplic inconclusive, KB-3-1 cytotox inconclusive, HT1080NT lethal inconclusive, HT1080 IDH1KD tx inconclusive, MCF10A rerep inconclusive
CCC(=O)Nc1cccc(NC(=O)c2ccc(C)c([N+](=O)[O-])c2)c1	KB-V1 MDR tox 15µM
O=C(COc1ccc2ccccc2c1)N[C@@H](C(=O)O)c1ccc(O)cc1	none
COc1ccc(CSCC(=O)Nc2ccccc2SC)cc1	SW480 rereplic inconclusive, KB-3-1 cytotox inconclusive, MCF10A rerep inconclusive, KB-V1 MDR tox 18.4µM
COC1=CC(=O)c2nc(Cl)ccc2C1=O	KB-3-1 cytotox inconclusive, HT1080NT lethal 3.7µM, HT1080 IDH1KD tx 2.9µM, KB-V1 MDR tox inconclusive (no result: SW480 rereplic, MCF10A rerep)
COc1cccc(/C=N/n2c(=S)n(C)c3ccccc32)c1OC	none
Cc1ccc(Cl)cc1NC(=O)c1ccccc1OCC(=O)Nc1ccc(Cl)cc1	HT1080NT lethal inconclusive, MCF10A rerep 9.2µM
CCc1nn2cc(C(=O)c3cc(C)ccc3O)cnc2c1-c1ccc(F)cc1	MCF10A rerep 18.4µM, KB-V1 MDR tox inconclusive
CN1CCN(C(=S)Nc2cccc(Cl)c2)CC1	KB-V1 MDR tox 13µM
COc1ccccc1C(=O)COC(=O)/C(=C/c1ccccc1)NC(C)=O	KB-V1 MDR tox inconclusive
Cc1cc(NC(=O)C(C)SCC(=O)OCc2c(Cl)cccc2Cl)no1 (stereo unspecified)	none (no result: KB-3-1 cytotox, KB-V1 MDR tox)
Cn1cc(S(=O)(=O)N2CCc3ccccc32)cc1C(=O)NC(C)(C)C	KB-3-1 cytotox inconclusive, HT1080NT lethal inconclusive, KB-V1 MDR tox inconclusive
CCC(=O)N1CCc2cc(Br)cc(S(=O)(=O)N3CCN(c4ccccc4OC)CC3)c21	none (no result: SW480 rereplic, HT1080NT lethal, HT1080 IDH1KD tx, MCF10A rerep)
Cc1ccc2c(Sc3ccccc3)c(C(=O)NCc3ccccc3F)[nH]c2c1	none (no result: SW480 rereplic, HT1080NT lethal, HT1080 IDH1KD tx, MCF10A rerep)
Cc1ccccc1OCC(=O)Nc1ccc(N2CCN(C(=O)c3ccco3)CC2)cc1	KB-3-1 cytotox inconclusive, HT1080NT lethal inconclusive, KB-V1 MDR tox 7.3µM
CN(C)/C=C/C1=CC(=O)CC(C)(C)C1	SW480 rereplic inconclusive, HT1080 IDH1KD tx 20.6µM, MCF10A rerep inconclusive
CCOC(=O)C(CC)n1cnc2c(nnn2-c2ccc(F)cc2)c1=O (stereo unspecified)	none
C[C@@H](CN=[N+]=[N-])CN1CC[C@H](C(C)(C)C)CCC1=O	SW480 rereplic inconclusive, KB-V1 MDR tox inconclusive
Cc1cc(C)n(-c2nc(NC(C)C)nc(NC(C)C)n2)n1	SW480 rereplic 2.91µM, KB-V1 MDR tox inconclusive
Cn1c(N=Nc2ccccc2)nc2ccccc21	SW480 rereplic inconclusive, HT1080NT lethal 8.2µM, HT1080 IDH1KD tx 10µM, MCF10A rerep inconclusive, KB-V1 MDR tox 8.2µM
CCOc1ccc(Br)cc1C1=NN(C(C)=O)C(c2ccc([N+](=O)[O-])s2)O1 (stereo unspecified)	SW480 rereplic 8.2µM, KB-3-1 cytotox inconclusive, HT1080NT lethal 23µM, HT1080 IDH1KD tx inconclusive, MCF10A rerep inconclusive
C=CCNC(=O)/C(C#N)=C\c1cc(Cl)c(O)c(OCC)c1	SW480 rereplic inconclusive
CCCCCCCCCCCCCCCC[N+](C)(C)CCl	SW480 rereplic 21µM, KB-3-1 cytotox inconclusive
NC1=NC(c2ccc(F)cc2)n2c(nc3ccccc32)N1 (stereo unspecified)	SW480 rereplic inconclusive, MCF10A rerep 26µM
Cc1ccccc1NC(=O)c1cccc(Cn2cc(Br)c([N+](=O)[O-])n2)c1	none
Cc1ccc(-c2nc3ccccc3s2)cc1NC(=S)NC(=O)c1ccccc1	MCF10A rerep 13µM
Cc1cc(C)c2[nH]c(=O)c(CN(CC3CCCO3)C(=S)Nc3ccccc3)cc2c1 (stereo unspecified)	none

Compound activity from PubChem BioAssay.
